Among all 340,000 compounds or so, about 2,100 (0.62%) were called active.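 Rule for the calls: active = first-screen hits whose inhibition reached a set limit at any dose in the follow-up dose series; inconclusive = inhibition above the set first-screen limit but never retested; inactive = the rest.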 The list is a sample of the results. Results with a measured potency or affinity are listed apart.
molecular target: Rac GTPase-activating protein 1 (Homo sapiens) (UniProt Q9H0H5); assay: blockers of MgcRacGAP-driven Rac1 GTP hydrolysis – biochemical, ADP Hunter fluorescence, primary and confirmatory, confirmation (AID 624330); conditions: MgcRacGAP-stimulated Rac1 GTP hydrolysis, at 30 µM, active compounds read high, GST-tagged Rac1 F28L mutant substrate;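 note: fluorescence reports GDP produced by GAP-driven GTP hydrolysis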
Sequence (Q9H0H5 whole entry, looked up): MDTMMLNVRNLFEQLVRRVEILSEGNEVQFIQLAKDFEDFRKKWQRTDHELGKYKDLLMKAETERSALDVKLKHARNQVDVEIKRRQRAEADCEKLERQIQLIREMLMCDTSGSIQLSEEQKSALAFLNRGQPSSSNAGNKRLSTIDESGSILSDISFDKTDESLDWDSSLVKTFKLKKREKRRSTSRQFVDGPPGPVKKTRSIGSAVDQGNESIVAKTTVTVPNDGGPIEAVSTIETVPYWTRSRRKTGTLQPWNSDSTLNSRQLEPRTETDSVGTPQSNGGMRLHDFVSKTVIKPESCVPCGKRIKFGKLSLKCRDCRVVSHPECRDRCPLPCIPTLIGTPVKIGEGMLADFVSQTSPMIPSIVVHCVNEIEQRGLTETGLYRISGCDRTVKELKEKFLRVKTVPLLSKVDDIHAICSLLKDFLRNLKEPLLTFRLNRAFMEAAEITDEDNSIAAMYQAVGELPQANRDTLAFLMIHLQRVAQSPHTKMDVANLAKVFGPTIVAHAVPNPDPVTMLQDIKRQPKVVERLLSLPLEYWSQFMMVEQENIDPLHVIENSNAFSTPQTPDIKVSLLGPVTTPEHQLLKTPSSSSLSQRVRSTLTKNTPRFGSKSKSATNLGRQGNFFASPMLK

inhibition, inactive:
CC(=O)Nc1ccc2sc(NC(=O)CN3CCOCC3)nc2c1 7.43%
CCCCc1cc(=O)oc2cc(OCC(=O)Nc3ccccn3)ccc12 11.4%
CSc1nc(=O)n2cccc(C)c2n1 0.29%
Cc1cccn2c(N)c(-c3ccccc3)nc12 7.39%
c1ccn2c(Cc3nnc4ccccn34)nnc2c1 3.25%
Cc1ccn2c(C(C)O)nnc2c1 (stereo not drawn) 11.7%
Cc1ccn2c(=O)cc(C)nc2c1 -1.02%
Fc1ccc(-c2nnc3ccccn23)cc1 0.86%
O=C(CCC(=O)N1CCOCC1)NCCc1ccccc1 0.87%
CCN(CC(=O)Nc1ccc(NC(C)=O)cc1)C(=O)c1ccc2c(c1)S(=O)(=O)N=C1CCCCCN12 1.15%
CCOc1ccccc1NC(=S)N1CCCCCC1 5.32%
CCCCN1C(=O)/C(=C(/C#N)C(N)=O)c2ccccc21 10.6%
CCOC(=O)/C(C#N)=C1/C=Cc2ccccc2N1CC 12.8%
CCOC(=O)/C(C#N)=C1/C=CN(Cc2ccccc2)C=N1 6.15%
CCOC(=O)C(C#N)=C1CCN(Cc2ccccc2)CC1 11.1%
Cc1ccc(C(=O)NC(NCc2ccco2)C(Cl)(Cl)Cl)cc1 (stereo not drawn) 2.01%
O=C(NCCCN1CCCC1)c1ccc2c(c1)N(Cc1ccccc1)CCS2 -3.35%
O=C(COC(=O)CCc1c[nH]c2ccccc12)NCc1ccccc1 4.56%
COCCNC(=S)N(Cc1cc2cc(C)ccc2n2nnnc12)C1CCCC1 1.01%
COc1ccc(C(=O)NC(=S)N(C)Cc2ccccc2)cc1Br 3.69%
Cc1nc2scc(C)n2c(=O)c1S(=O)(=O)N1CCN(c2ccc(F)cc2)CC1 5.64%
Cc1nc2scc(C)n2c(=O)c1S(=O)(=O)N1CCN(c2ccccc2)CC1 1.78%
O=CN(/C=C1\Sc2ccccc2C1=O)Cc1ccccc1 10%
Cc1sc2ncnc(Nc3ccccc3)c2c1C 4.64%
Cc1sc2ncnc(N/N=C/c3cccc(O)c3)c2c1C 20.2%
Cc1ccc(Nc2ncnc3sc(C)c(C)c23)cc1 18.3%
COc1ccc(/C=N/Nc2ncnc3sc(C)c(C)c23)cc1 11.8%
COCCOc1cc(NC(=O)CS(=O)(=O)CC(=O)N(C)C)c(Cl)cc1Cl -10.1%
O=C(Nc1cccc(Cl)c1)C1C2C=CC3(O2)C1C(=O)N(CCN1CCCCC1)C3C(=O)NC1CCCCC1 (stereo not drawn) 4.26%
CCN(CC)C(=O)CN(c1ccc(C)cc1)S(=O)(=O)c1ccc(SC)cc1 3.34%
COc1ccc(C2CC(=O)Nc3ccccc3S2(=O)=O)cc1OC (stereo not drawn) 11.4%
O=C(Nc1cccc(C(=O)Nc2ccccc2F)c1)c1ccccc1 -9.87%
CN(C)c1ccc(/C=C/c2ccncc2)cc1 16.4%
CN(C)c1ccc(/C=C/C(=O)c2cccnc2)cc1 10.2%
O=C(CSc1ccc2nnc(-c3cccnc3)n2n1)Nc1ccccc1C(F)(F)F 6.49%
CCN(CC)c1ccc(N=Cc2cc(Br)ccc2O)cc1 10.9%
Oc1cccc(C=Nc2cccc3ccccc23)c1O -2.71%
Cc1cccc(C=Nc2ccc3c(c2)oc2ccccc23)c1O 25.6%
Oc1ccc(Cl)cc1/C=N/c1nccs1 3.22%
OCC(CO)(CO)N=Cc1cc(Br)ccc1O 8.85%
Oc1ccc(Cl)cc1C=Nc1ccccc1Br 4.11%
COc1ccccc1-c1nnc(SCC(=O)Nc2ccc(S(N)(=O)=O)cc2)n1C 7.69%
C[C@H](CO)N1C[C@H](C)[C@H](CN(C)C(=O)Nc2ccc(C(C)(C)C)cc2)OCc2cnnn2CCCC1=O -5.61%
COc1ccc(OC)c(S(=O)(=O)NCC(=O)NC2CCCc3ccccc32)c1 (stereo not drawn) 6.06%
O=C(Nc1ccc2c(c1)OCO2)C1CCCN1C(=O)OCc1ccccc1 (stereo not drawn) 6.44%
C=CCN(CC=C)CCOc1ccc(OC(C)C)cc1 26.4%
COc1ccc2nc(C)cc(SCC(=O)N/N=C/c3ccc(O)cc3O)c2c1 17.7%
COc1ccc2c(c1)c(C(=O)N/N=C/c1cccc(O)c1)c(C)n2C 16.9%
COc1ccc2nc(C)cc(SCC(=O)N/N=C/c3ccccc3)c2c1 5.43%
COc1ccc2c(c1)c(C(=O)N/N=C/c1ccc(OC)c(OC)c1)c(C)n2C -2.93%
CC(=O)Nc1c2c(nn1-c1ccc(Cl)cc1)CSC2 2.25%
O=C(CCc1ccccc1)NNC(=O)COc1ccccc1 11.8%
Cc1ccc2ccc(C(Nc3cccc(C(F)(F)F)c3)c3cccnc3)c(O)c2n1 (stereo not drawn) 10.8%
COc1cc(CCC(=O)OCC(=O)N(CCC#N)c2ccccc2)cc(OC)c1OC 7.7%
Cc1ccc(NCc2ccccc2OCc2ccccc2F)cc1 11.5%
CCOc1cc(CNc2ncn[nH]2)ccc1OCC(=O)NC(C)(C)C 1.46%
COc1cccc(CNCCO)c1OCc1ccccc1Cl 9.99%
COc1cc(CNc2ccc3[nH]c(=O)[nH]c3c2)ccc1OCc1ccc(C)cc1 16.9%
CCOc1cc(CNC)ccc1OCC(=O)NC(C)(C)C 2.12%
COc1cc(CNc2ncn[nH]2)ccc1OCc1cccc(C)c1 8.87%
Oc1ccc(NCc2ccccc2OCc2ccccc2)cc1 11.9%
COc1cccc(CNc2ccc3[nH]c(=O)[nH]c3c2)c1OCc1ccc(F)cc1 26.2%
COc1ccc(C(=O)Nc2ccncc2)c(OC)c1 13.1%
Cn1cc(C(=O)C(=O)NC2CCCCC2)c2ccccc21 10%
COc1ccc(C(CNC(=O)c2ccc(NS(=O)(=O)c3ccc(F)cc3)cc2)N2CCOCC2)cc1 (stereo not drawn) 4.8%
CN(CC(=O)Nc1ccc(F)c(F)c1F)C(=O)CN1C(=O)NC2(CCCC2)C1=O 9.6%
CCOC(=O)c1cc2ccc3ccccc3c2oc1=O 8.31%
Cc1ccc2c(c1)nnn2C1CCN(CC(=O)NNC(=O)c2ccco2)CC1 0.28%
CCOc1cccc(CNc2ccc(O)cc2)c1OCc1ccccc1Cl 29.3%
CCOc1cccc(CNc2ccc(O)cc2)c1OCc1ccc(Cl)cc1 19.5%
CCCCCCN1C[C@@H](O)[C@H](n2cc(-c3ccc(F)cc3)nn2)C[C@@H]1c1ccc(C)cc1 6.07%
CNCc1c(OCc2ccccc2F)ccc2ccccc12 -6.3%
O=C1/C(=C\c2ccco2)SC(=S)N1c1ccccc1 23.6%
O=C1/C(=C/c2ccco2)CCc2ccccc21 8.52%
O=C1/C(=C\c2ccco2)NC(=S)N1c1ccccc1 21.9%
O=C1CNC(=O)/C(=C/c2ccco2)N1 14.3%
O=C1NC(=O)/C(=C/c2ccco2)N1 11%
O=C1C(=Cc2cccs2)C(=O)c2ccccc21 4.2%
O=C1CNC(=O)/C(=C/c2cccs2)N1 0.05%
O=C1/C(=C\c2ccco2)CCC/C1=C\c1ccco1 38.4%
O=C(NCc1cccc(Cl)c1)c1ccc(CS(=O)Cc2ccccc2Cl)o1 (stereo not drawn) -7.5%
C[C@@H]1CCCCO[C@H](CN(C)C(=O)Nc2ccc3c(c2)OCO3)[C@H](C)CN([C@@H](C)CO)C(=O)c2cc(NS(=O)(=O)c3ccc(Cl)cc3)ccc2O1 10.2%
O=C(CN1CCOc2ccccc21)NCc1ccccc1 -7.36%
O=C(N/N=C\c1ccccn1)C1COc2cc3ccccc3cc2O1 (stereo not drawn) 15.9%
CN1/C(=C/C2CC(=O)NC2=O)C(C)(C)c2ccccc21 (stereo not drawn) 6.09%
O=c1oc2c(CN3CCCCC3)c(O)ccc2c2c1CCCC2 -1.27%
COc1ccc(-c2noc(CCC(=O)NCCCN3CCC(C)CC3)n2)cc1 8.68%
O=C(COc1ccc(S(=O)(=O)N2CCCC2)cc1)N1CCN(c2ccccc2F)CC1 3.38%
CCN(Cc1ccncc1)C(=O)c1ccc2c(c1)S(=O)(=O)c1ccccc1C2=O -39.1%
CCOc1cc(/C=C2\C(=N)N3N=C(S(=O)(=O)CC)SC3=NC2=O)ccc1OC(=O)c1ccco1 26.5%
CCOc1cc(/C=C2\C(=N)N3N=C(S(C)(=O)=O)SC3=NC2=O)ccc1OCCOc1cccc(OC)c1 12.1%
CC1=CN2C(=N)/C(=C/c3ccco3)C(=O)N=C2S1 5.23%
C=CCOc1ccc(/C=C2\C(=N)N3N=C(S(=O)(=O)CC)SC3=NC2=O)cc1OC -6.72%
COc1cc(/C=C2/C(=N)N3C=CSC3=NC2=O)ccc1OCCCOc1cc(C)ccc1C 4.39%
CCC1=NN2C(=N)/C(=C\c3ccc(SCc4ccco4)o3)C(=O)N=C2S1 45.8%
CCCC1=NN2C(=N)/C(=C\c3ccc(SCc4ccco4)o3)C(=O)N=C2S1 60.1%
CCS(=O)(=O)C1=NN2C(=N)/C(=C\c3ccc(OC(=O)c4ccco4)c(OC)c3)C(=O)N=C2S1 30.5%
CCC(=O)Nc1cc(-c2nn(C)c(=O)c3ccccc23)ccc1N1CCOCC1 1.97%
